Inconclusive results are not listed. Calls of active or inactive are those of the source. Calls come from the whole dose curve; as a rule, active = well fitted inhibition curve with a large enough effect; inconclusive = small, poorly fitted or top-dose-only effect; inactive = flat fitted curve, though single readings scatter.
% is set by controls: 0 for no effect and ±100 for the full control effect; potency is the fitted concentration of half-maximal effect.

Chain of Luciferin 4-monooxygenase (Photinus pyralis) (P08659 whole entry, looked up): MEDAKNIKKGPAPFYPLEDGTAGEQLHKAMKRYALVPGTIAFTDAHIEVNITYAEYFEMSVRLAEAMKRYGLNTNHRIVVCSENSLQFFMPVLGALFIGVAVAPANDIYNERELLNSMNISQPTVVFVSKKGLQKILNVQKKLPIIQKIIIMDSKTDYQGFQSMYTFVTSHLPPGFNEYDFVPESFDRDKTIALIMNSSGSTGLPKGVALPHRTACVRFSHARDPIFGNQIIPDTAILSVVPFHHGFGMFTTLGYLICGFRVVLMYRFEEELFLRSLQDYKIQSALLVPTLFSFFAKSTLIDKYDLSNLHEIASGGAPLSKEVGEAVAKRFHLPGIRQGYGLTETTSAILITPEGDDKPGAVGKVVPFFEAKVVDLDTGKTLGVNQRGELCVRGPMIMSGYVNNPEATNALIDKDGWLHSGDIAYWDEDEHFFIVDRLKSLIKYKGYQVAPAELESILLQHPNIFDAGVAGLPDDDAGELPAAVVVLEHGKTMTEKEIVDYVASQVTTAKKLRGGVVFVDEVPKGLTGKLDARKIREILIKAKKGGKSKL

The target in this assay is Luciferin 4-monooxygenase (Photinus pyralis) (UniProt P08659). Put plainly: qHTS Assay for Inhibitors of Firefly Luciferase from the GSK Published Protein Kinase Inhibitor Set. The settings on record: purified firefly luciferase, luminescence inhibition; series mostly up to 57.5 µM; activity change, negative = inhibition: at the top concentration. The method, boiled down:
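Enzyme-level luminescence assay: compounds titrated (about 60uM down to 300pM) into substrate buffer (10uM ATP, 10uM D-luciferin, pH 7.5 Tris acetate with Mg, Tween-20, BSA), then 10nM firefly luciferase added; read after ~5 min.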
Regarding `NC(=O)c1sc(-n2cnc3ccc(C(F)(F)F)cc32)cc1OCc1ccccc1Br`, the “activity change, negative = inhibition” value was -6.69% (inactive).

Take `CCn1c(-c2nonc2N)nc2c(C#CC(C)(C)O)nc(OCC(N)c3ccccc3)cc21` (stereo not drawn): the Potency entry is “inactive”. On to `CCn1c(-c2nonc2N)nc2c(C#CC(C)(C)O)ncc(OCC3CCCN3)c21` (stereo not drawn), for which the “activity change, negative = inhibition” value is -25.6% (inactive). On the same count and under the same terms, as for `COc1ccc2nc3c4nc5ccc(OC)cc5c4c4c(=O)[nH]c(=O)c4c3c2c1`, the figure is -4.51% (inactive). For `N#Cc1c(NC(=O)c2ccc(F)cc2)sc2c1CCCC2`, the Potency is 0.919 µM (active). Turning to `NS(=O)(=O)c1ccc(Nc2ncc(-c3ccccc3)o2)cc1`, the “activity change, negative = inhibition” value is -5.78% (inactive). As to `COC(=O)Nc1nc2ccc(Oc3ccc(NC(=O)Nc4ccccc4)cc3)cc2[nH]1`, the Potency was 14.6 µM (active). Still for that read-out and setting: as for `CN(C)CCOc1ccc(-c2nc(-c3ccc4c(c3)CCC4=NO)c(-c3ccncc3)[nH]2)cc1`, the figure is 14.6 µM (active). Consider `CCn1c(-c2nonc2N)nc2c(N3CCCC3)nccc21`, for which the “activity change, negative = inhibition” value was 11.3% (inactive). With `CN(C)CCCn1c(-c2nonc2N)nc2cnccc21`, the “activity change, negative = inhibition” value is 10.5% (inactive). With `COc1ccc(COc2ccc(Cc3cnc(N)nc3N)cc2OC)cc1`, the “activity change, negative = inhibition” value was 0.275% (inactive). On the same count and under the same terms, the result for `NC(=O)c1ccc2c(-c3ccnc(NCCCO)n3)c(-c3ccc(F)cc3)nn2c1` reads -9.6% (inactive); that for `Fc1ccc(-c2ncn(C3CCNCC3)c2-c2ccnc(Oc3ccc(Oc4ccccc4)cc3)n2)cc1`, 15.8% (inactive). Still for that read-out and setting: the result for `COc1cccc(-n2ncc3c(NN=Cc4ccc(C)cc4)ncnc32)c1` reads -8.95% (inactive); that for `CNC(=O)c1ncccc1Nc1nc(Nc2cc3c(cc2OC)CCCN3C(=O)CN(C)C)nc2[nH]ccc12`, 14.4% (inactive); that for `CS(=O)(=O)CCNCc1nc(-c2ccc3ncnc(Nc4ccc(OCc5cccc(C(F)(F)F)c5)cc4)c3c2)cs1`, 5.22% (inactive). With `c1ccc(Nc2ncc(-c3ccccc3)o2)cc1`, the Potency is 0.259 µM (active). `COc1cc2ncnc(Nc3ccc4c(cnn4Cc4ccccc4)c3)c2cc1OC`: the “activity change, negative = inhibition” value is -4.23% (inactive).

Consider `Fc1ccc(-c2cc(-c3cn[nH]c3-c3ccccn3)ccn2)cc1`, for which the “activity change, negative = inhibition” value is -9.65% (inactive).

For `CCS(=O)(=O)c1ccc(OC)c(Nc2ncc(-c3cccc(OC)c3)o2)c1`, the “activity change, negative = inhibition” value was -4.23% (inactive). Same read-out and setting: as for `Cn1c(-c2nonc2N)nc2cnccc21`, the figure is 4.48% (inactive); as for `CCn1c(-c2nonc2N)nc2cncc(C(=O)N3CCC(N)C3)c21` (stereo not drawn), 3.05% (inactive); as for `NS(=O)(=O)c1ccc(N=Nc2c(O)[nH]c3cccc(CCc4ccncc4)c23)cc1`, 7.91% (inactive). The same measure, in the same setting: the result for `CC1=C(C(=O)Nc2ccc3[nH]ncc3c2)C(c2ccc(F)cc2)NC(=O)N1` (stereo not drawn) reads -2.1% (inactive). Same read-out and setting: as for `COc1ccc(-c2coc3ncnc(N)c23)cc1`, the figure is 0.905% (inactive). Consider `CC(=O)NCc1cccc(C#Cc2cncnc2Nc2ccc(OCc3cccc(F)c3)c(Cl)c2)c1`, for which the “activity change, negative = inhibition” value was -82.4% (inactive). On the same count and under the same terms, the result for `NS(=O)(=O)c1ccc(N=Nc2c(O)[nH]c3ccc(-c4cnco4)cc23)cc1` reads 1.94% (inactive). On the same count and under the same terms, as for `CCS(=O)(=O)c1ccc(OC)c(Nc2nccc(N(C)c3ccc4c(C)[nH]nc4c3)n2)c1`, the figure is 0.285% (inactive).

As for `CNC(=O)c1cccc(C#Cc2cncnc2Nc2ccc(OCc3cccc(F)c3)c(Cl)c2)c1`, the “activity change, negative = inhibition” value was -14.8% (inactive). Same read-out and setting: the result for `COc1ccc(-c2oc3ncnc(N)c3c2-c2ccc(NC(=O)Nc3cc(C(F)(F)F)ccc3F)cc2)cc1` reads 0.585% (inactive); that for `N#Cc1c(NC(=O)CN2CCOCC2)sc2c1CCCC2`, -8.28% (inactive).

Turning to `COc1cccc(Nc2nccc(-c3cnn4ncccc34)n2)c1`, the “activity change, negative = inhibition” value is 4.6% (inactive).

Regarding `c1ccc(-c2[nH]ncc2-c2ccnc(-c3ccc(OCCN4CCOCC4)cc3)c2)nc1`, the “activity change, negative = inhibition” value is 2.73% (inactive).

Source of the values: PubChem BioAssay AID652016 (National Center for Advancing Translational Sciences (NCATS), 2013).
